High-throughput results (PubChem BioAssay)
Hits are enriched below; roughly 11% of the tested compounds scored in any of these assays.
HTT cytoprotect = protects HTT-Q103 PC12 cells, measured by ATP; PC12 HTT-Q103 induced, cytoprotection, ATP luminescence, 40 h; Potency, µM (series often up to 56.4 µM), without a hit: cytoprotection (ATP increase), most hits filed as activators; 230,000 tested, 0.14% active; AID 1471; active = well fitted curve in the direction sought with a large enough effect; inconclusive = small, poorly fitted or top-dose-only effect, or another doubt; inactive = no such curve, though single readings can be large; an effect the other way counts as inactive or inconclusive; also: potency is read from the fitted curve at half-maximal effect; % of control where 0% means no effect; nearly all actives have a fitted effect of over 45% in size
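PC12 cells stably carrying ecdysone-inducible Htt exon 1 (Q103)–GFP were induced with 100 nM tebufenozide (final) alongside library compounds in a dose series. Cytoprotection was scored as retained ATP by ATPlite luminescence.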
GoLoco inh red = RGS12 GoLoco-Gai1 interaction inhibition. P63096. Gai1:RGS12 GoLoco peptide FP, rhodamine, 10 min. Potency, µM (top dose mostly 61.6 µM), inactives show top-dose activity, negative = inhibition, actives largely listed as inhibitors. 230,000 tested, 0.44% active; active = well fitted inhibition curve with a large enough effect, not every such curve was filed as active; inactive = no such curve, though single readings can be large or run the other way; also: potency is read from the fitted curve at half-maximal effect; % is scaled to controls: 0 for no effect and ±100 for the full control effect; nearly all actives have a fitted effect of over 30% in size
Target sequence (P63096 whole entry, looked up): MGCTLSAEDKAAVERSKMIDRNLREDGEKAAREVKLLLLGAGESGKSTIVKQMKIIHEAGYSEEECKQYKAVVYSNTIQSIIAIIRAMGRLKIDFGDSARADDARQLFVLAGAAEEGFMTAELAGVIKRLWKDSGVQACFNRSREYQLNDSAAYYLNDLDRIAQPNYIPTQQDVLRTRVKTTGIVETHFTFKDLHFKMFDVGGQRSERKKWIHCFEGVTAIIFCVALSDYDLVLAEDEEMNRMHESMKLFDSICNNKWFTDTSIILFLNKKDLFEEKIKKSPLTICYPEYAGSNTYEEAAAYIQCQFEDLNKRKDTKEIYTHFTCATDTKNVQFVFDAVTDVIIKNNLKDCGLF
HTT aggregate = mutant huntingtin aggregation inhibition | PC12 HttQ103-GFP aggregates, Acumen cytometry, 40 h | Potency, µM (top dose mostly 46.1 µM), inactives show at the top dose activity change, negative = inhibition, actives largely listed as inhibitors | 220,000 tested, 1.1% active | AID 1688; active = well fitted curve in the direction sought with a large enough effect; inconclusive = small, poorly fitted or top-dose-only effect, or another doubt; inactive = no such curve, though single readings can be large; an effect the other way counts as inactive or inconclusive; also: potency is read from the fitted curve at half-maximal effect; % is scaled to controls: 0 for no effect and ±100 for the full control effect; nearly all actives have a fitted effect of over 60% in size
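Aggregates are detected as GFP objects 1–25 µm with signal 6 STDEV over background in lysates of induced PC12 cells. These carry Huntingtin exon 1 with 103 glutamines fused to GFP under an ecdysone promoter; compounds titrated.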
HPGD inh = blocks human HPGD enzyme activity | P15428 | purified HPGD, NADH fluorescence kinetic, PGE2 substrate | Potency, µM, for inactives: top-dose activity change, negative = inhibition, most hits filed as inhibitors | 150,000 tested, 4.3% active | AID 894; also: potency is read from the fitted curve at half-maximal effect; % is scaled to controls: 0 for no effect and ±100 for the full control effect
Target sequence (P15428 whole entry, looked up): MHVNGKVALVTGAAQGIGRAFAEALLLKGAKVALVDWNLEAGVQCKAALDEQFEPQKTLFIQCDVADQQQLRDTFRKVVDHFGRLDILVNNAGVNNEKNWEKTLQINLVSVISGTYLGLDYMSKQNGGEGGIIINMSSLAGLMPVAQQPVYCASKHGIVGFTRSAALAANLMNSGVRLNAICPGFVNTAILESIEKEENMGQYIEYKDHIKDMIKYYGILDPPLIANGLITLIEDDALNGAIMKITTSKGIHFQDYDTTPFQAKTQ
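NADH formation kinetics: reaction with 30 uM PGE2 and 1 mM NAD+ (final), 20 nM enzyme, Tris-HCl pH 8 with Tween 20, after 15 min compound preincubation at room temperature. Fluorescence change, last versus first of five reads.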
PNC inhibitor = perinucleolar compartment assembly inhibition | PC3M PTB-GFP, PNC prevalence imaging, 16 h; stronger effect = lower value | 140,000 tested, 3.1% active | activity change (PNC), negative = inhibition, % at 10 µM;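 active = readout at or below -70, meaning at least 70% loss of cells showing the perinucleolar compartment, a nuclear body marking cancer cells; inconclusive = readout between -30 and a set limit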;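 also: plate controls were DMSO wells for no effect and camptothecin positive control wells for full effect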
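Read-out is percentage of cells bearing a perinucleolar compartment, from automated 20x imaging of fixed, Hoechst-stained PC3M PTB-GFP cells. Cells were seeded 4 h, then exposed 16 h to compound (23 nl of library stock) in duplicate plates.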
ALDH1A1 block = blocks purified human ALDH1A1 activity | 220,000 tested, 7.3% active | Potency, µM (doses to about 75.3 µM), without a hit: top-dose activity, negative = inhibition, hits mostly inhibitors | AID 1030 | Purified ALDH1A1, NADH fluorescence, propionaldehyde substrate;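 also: potency is read from the fitted curve at half-maximal effect; plate controls were no enzyme wells and a reference inhibitor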
* hit, by the source's call; ? = inconclusive; / = no result given; [ ] = dose if it differs, or a comment. Unless noted, calls follow the shape of the dose curve; as a rule, active = well fitted inhibition curve with a large enough effect (not every such curve was filed as active); inconclusive = small, poorly fitted or top-dose-only effect, or another doubt; inactive = no such curve, though single readings can be large or run the other way.

SMILES	HTT cytoprotect	GoLoco inh red	HTT aggregate	HPGD inh	PNC inhibitor	ALDH1A1 block
COc1ccc(S(=O)(=O)N2CCN(c3ccc(C)cc3C)CC2)cc1OC	17%	-1%	35µM*	-21%	-83*	-8%
O=C1N=C(N2CCCC2C(=O)O)S/C1=C\c1ccco1 (centres undefined)	-46%	-15%	-14%	/	/	-10%
C=C(C(C)=O)C(O)/C=C/c1ccco1 (centres undefined)	-41%	5%	/	-7%	/	-14%
Cc1c(N/N=C(\C#N)C(=O)c2ccc(Cl)cc2)c(=O)n(-c2ccccc2)n1C	-34%[10 µM]	8%	-1%	28µM*	-13	?
COc1cccc(NC(=O)Cc2ccccc2)c1	-3%	2%	-15%	-14%	48	-5%
O=C(COc1ccccc1)N1CCc2ccccc21	/	12%	1%	-11%	-82*	-12%
S=C(Nc1ccc(Cl)c(Cl)c1)NC1CCN(Cc2ccccc2)CC1	4%[10 µM]	-3%	-17%	-17%	30	-16%
CCCCn1c(N)c(Br)c(=O)[nH]c1=O	7%[10 µM]	7%	5%[9.22 µM]	/	/	/
COc1ccc2c(c1)O[C@@H](c1ccc3c(c1)OCO3)[C@H](OC(=O)NS(=O)(=O)c1ccc(C)cc1)C2=O	-61%	5%	/	-13%	/	-3%
COc1cc(C=O)ccc1OS(=O)(=O)c1ccccc1[N+](=O)[O-]	11%[10 µM]	-2%	9%	18µM*	22	8.9µM*
c1ccc(-n2nnc(-c3cccnc3)n2)cc1	12%[10 µM]	0%	-5%[9.22 µM]	/	/	1%
Cc1ccc2c(CN3CCN(CCO)CC3)cc(=O)oc2c1C	?	-7%	10%	-11%	3	-13%
O=C(Nc1ccc(S(=O)(=O)N2CCCCC2)cc1)C1CCCN(C(=O)c2ccc(Cl)cc2)C1 (centres undefined)	-2%[10 µM]	-2%	-4%	?	193	-3%
O=C(COC(=O)CNS(=O)(=O)c1c(Cl)cccc1Cl)Nc1cccnc1Cl	2%[10 µM]	16%	9%	-6%	-29	5%
CSc1nsc(/C=C/Nc2ccc(Cl)cc2)c1C#N	-15%	94%	-19%	-24%	29	7.9µM*
Cc1ccc2cc(CN(Cc3nnnn3C3CCCC3)C3CCCCC3)c(=O)[nH]c2c1C	33%	0%	-5%	-8%	-14	7.9µM*
CCOc1ccc(-n2c(-c3ccccc3)c[n+]3c2CCC3)cc1	-4%[10 µM]	6%	6.3µM*	/	/	2%
O=S(=O)(NCc1ccccc1F)NCc1ccccc1F	-20%	-6%	10%	/	/	-7%
COc1cc(OC)cc(-c2nnc(SCC(=O)N3CCCc4ccccc43)o2)c1	15%	-12%	4%[9.22 µM]	?	?	?
Cc1ccc(N(CCCCN2C(=O)c3ccccc3C2=O)C(=O)c2cccc([N+](=O)[O-])c2)cc1	-36%	-2%	-2%	-8%	9	?
O=S(=O)(CC(c1ccccc1)N1CCCCC1)c1ccc(Cl)cc1 (centres undefined)	15%[10 µM]	10%	3%[9.22 µM]	/	/	/
CN(C)c1nc(N(C)C)nc(N(C#N)CN2C(=O)c3ccccc3S2(=O)=O)n1	-22%	7%	-11%	/	/	20µM*
COc1cccc(C(=O)Cn2c(Br)nc3c2c(=O)n(C)c(=O)n3C)c1	-24%	-2%	-18%	-12%	13	0%
Cc1ccc(NC(=O)C2C(c3ccccc3)C2(Cl)Cl)c(C)c1 (centres undefined)	-22%	-4%	?	28µM*	-8	5%
COc1cc(OC)cc(C(=O)NC(=S)Nc2cccnc2)c1	-28%	10%	12%	-7%	2	?
SMILES	HTT cytoprotect	GoLoco inh red	HTT aggregate	HPGD inh	PNC inhibitor	ALDH1A1 block
Cc1cccc(C(CC(=O)N2CCCC2)c2ccccc2)c1O (centres undefined)	12%	6%	-18%	11µM*	37	-1%
COC(=O)CCC(NC(=O)OCc1ccccc1)C(=O)NC(CC(C)C)C(=O)OC (centres undefined)	-33%	2%	3%	-7%	0	4%
O=C(CSc1nnnn1C1CCCCC1)Nc1ccccc1F	/	21%	/	/	/	4µM*
CC(=O)c1ccc(NC(=O)C2CC(=O)N(Cc3ccccc3)C2)cc1 (centres undefined)	-6%	-6%	12%	-8%	-20	14µM*
Cc1ccc(NC(=S)C2=C(O)c3sccc3N(C)S2(=O)=O)cc1	-62%	3%	?	?	29	7.9µM*
CC1CN(C(=O)c2ccc(C(=O)c3ccccc3)cc2)CC(C)O1 (centres undefined)	-19%	1%	-15%	14µM*	-15	?
Cc1ccc(-n2ncc3c(NCc4ccccn4)ncnc32)c(C)c1	-7%[10 µM]	10%	0%	13µM*	38	?
O=C(c1cccc(S(=O)(=O)N2CCCC2)c1)c1cccc(S(=O)(=O)N2CCCC2)c1	-9%[10 µM]	-2%	11µM*	1%	-14	5%
O=C(NCC1CCN(S(=O)(=O)c2ccccc2)CC1)Nc1ccc(F)cc1	9%[10 µM]	14%	23%[9.22 µM]	/	/	?
COc1ccc(C(=O)C2CCCN(Cc3c(C)[nH]c4ccccc34)C2)c(OC)c1 (centres undefined)	-15%[10 µM]	-11%	35µM*	/	/	25µM*
COc1cc(OC)c(C2CC(=O)N3CN(C)CSC3=C2C#N)cc1OC (centres undefined)	2%	-34%	-14%	8.9µM*	-3	8.9µM*
Cc1cc(C)cc(N2C(=O)CN(Cc3sccc3C)C2=S)c1	15%[10 µM]	9%	16%	28µM*	-28	0%
CS(=O)(=O)c1nc(-c2ccc(Br)cc2)cc(-c2ccccc2)c1C#N	-127%	5%	-96%	-2%	72	?
COc1ccc(NC(=O)COC(=O)c2ccc(S(=O)(=O)N(C)c3ccccc3OC)cc2)c(OC)c1	-66%	-5%	-2%	/	/	7.1µM*
CC(=O)c1cccc(NC(=O)Nc2ccc(C(=O)N3CCOCC3)cc2)c1	-9%[10 µM]	-8%	10µM*	13µM*	-2	?
Cn1nc(C(F)(F)F)c(C#N)c1N1CCN(c2ccccn2)CC1	-11%	-3%	-27%	/	/	-11%
COc1ccc(C(=O)NNC(=O)C2CCCN(C3CC(=O)N(c4ccccc4)C3=O)C2)cc1 (centres undefined)	-24%[10 µM]	4%	-4%[9.22 µM]	/	/	/
COc1cccc(N2CC(=O)N(NC(=O)CSc3nc(C)cc(C)c3C#N)CC2=O)c1	/	6%	23%	-2%	61	-7%
CCc1ccccc1NC(=O)N[C@H](C(=O)O)C(C)CC (some centres undefined)	3%	7%	-6%[9.22 µM]	-4%	-12	-5%
NC(=O)CCCCn1ccc(NC(N)=NCC(F)(F)F)n1	-4%	11%	/	-12%	/	1%
COC(=O)c1ccc(C(NC(=O)OCc2ccccc2)/C(C)=C/[C@@H](C)C(=O)NCc2nn(-c3ccccc3)nc2C)cc1 (some centres undefined)	4%	-3%	/	-17%	/	?
CCCCCCCC#Cc1ccccc1C(NC(=O)OC)C(C(=O)OC)C(=O)OC (centres undefined)	?	/	/	/	/	12%[13.5 µM]
